# Screening data (PubChem)
# An excerpt weighted towards active compounds, which were near 3.7% of everything screened.
# ATXN2 expr inh = Primary qHTS for Inhibitors of ATXN expression. HEK-293 ATXN2-luciferase reporter, luminescence, 24 h. Potency, µM (doses to about 57 µM), without a hit: top-dose activity change, negative = inhibition, actives largely listed as inhibitors. 360,000 compounds, 0.72% hits. AID 1745845, 2022; also: % is scaled to controls: 0 for no effect and ±100 for the full control effect; nearly all actives have a fitted effect of over 55% in size
#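 qHTS (up to 57 uM final) was run with 24 h compound exposure of reporter cells at 37 °C. Each well was multiplexed: SteadyGlo luminescence measured ATXN2-luciferase expression after a fluorogenic Gly-Phe-AFC viability readout (25 uM final).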
# HepG2 viability = qHTS for Inhibitors of TGF-b: Cytotox Counterscreen; Potency, µM (highest dose often 46.1 µM), for inactives: top-dose activity change, negative = cytotoxicity, most hits filed as cytotoxic; 410,000 compounds, 0.76% hits; AID 588856, 2011; HepG2 CAGA-GFP viability, ATP luminescence, 18 h
#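 CellTiter-Glo luminescence gave cytotoxicity after 18 hours at 37 degrees C. The cells were HepG2 CAGA-GFP in 1% FBS DMEM, stimulated with 500 pg/mL TGF-beta after compound addition. %Activity was normalised to no-cell wells (complete cell-killing) and DMSO (no toxicity), and curves were fitted and classified.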
# GLP1R ag = qHTS of GLP-1 Receptor Agonists; Potency, µM (doses to about 45.6 µM), for inactives: top-dose activation, actives largely listed as activators; HEK293 GLP-1R CRE-luciferase, luminescence, 4-6 h; cells express a hypersensitive GLP-1R form; AID 624172, 2012; 380,000 compounds, 0.007% hits; also: % of control where 0% means no effect
# Target sequence (P43220 whole entry, looked up): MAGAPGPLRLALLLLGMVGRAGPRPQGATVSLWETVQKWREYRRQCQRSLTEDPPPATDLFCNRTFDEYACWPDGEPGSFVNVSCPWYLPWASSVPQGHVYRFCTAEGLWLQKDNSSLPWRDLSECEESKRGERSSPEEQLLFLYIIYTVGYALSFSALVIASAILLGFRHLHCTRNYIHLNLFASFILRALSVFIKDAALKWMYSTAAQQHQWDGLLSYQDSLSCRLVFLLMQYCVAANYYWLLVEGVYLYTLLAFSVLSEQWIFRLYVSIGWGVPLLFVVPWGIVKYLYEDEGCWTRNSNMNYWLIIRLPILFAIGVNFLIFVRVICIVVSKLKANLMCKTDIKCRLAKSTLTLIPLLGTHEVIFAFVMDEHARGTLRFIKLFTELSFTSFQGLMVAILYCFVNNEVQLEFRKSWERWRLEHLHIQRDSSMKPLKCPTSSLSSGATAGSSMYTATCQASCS
# GLP-1R inv ag = qHTS of GLP-1 Receptor Inverse Agonists (Inhibition Mode). Glucagon-like peptide 1 receptor (Homo sapiens), P43220. HEK293 GLP-1R CRE-luciferase, luminescence, 24 h; GLP-1R form is constitutively active. Potency, µM (doses to about 38.3 µM), for inactives: at the top dose activity change, negative = inhibition, actives largely listed as inhibitors. 410,000 compounds, 1.6% hits. AID 624417, 2012; also: % is scaled to controls: 0 for no effect and ±100 for the full control effect; nearly all actives have a fitted effect of over 55% in size
#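 HEK293 cells stably co-expressing constitutively active GLP-1R and a cAMP-responsive luciferase reporter were seeded in DMEM with 10% Nu serum, given compounds after 12 h, and incubated 24 h at 37 deg C. Luminescence was then read.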
# TGFb inhibitor = qHTS for Inhibitors of TGF-b; 410,000 compounds, 1.2% hits; Potency, µM (top dose mostly 46.1 µM), for inactives: top-dose activity, negative = inhibition, actives largely listed as inhibitors; HepG2 CAGA-GFP TGF-b/SMAD3 reporter, GFP fluorescence, 18 h; TGF-beta stimulated, 500 pg/mL final; also: % is scaled to controls: 0 for no effect and ±100 for the full control effect; nearly all actives have a fitted effect of over 65% in size
#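 Read-out: total well GFP (ex488/em500-530) summed from mean per-cell fluorescence. Cells: HEPG2 CAGA-GFP, 1% FBS DMEM, 18 h at 37 degrees C with 500 pg/mL final TGF-beta. Unstimulated wells served as the full-inhibition control; stimulated DMSO wells = 0%.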
# ATXN viability = Viability Counterscreen for Primary qHTS for Inhibitors of ATXN expression. Potency, µM (top dose mostly 56.7 µM), hits mostly cytotoxic. S2 cells (HEK-293 line with an ATXN2-luciferase reporter) viability, CellTiter-Fluor protease fluorescence, 24 h. 400,000 compounds, 0.49% hits. AID 651635, 2014; also: nearly all actives have a fitted effect of over 40% in size
# Active calls of the source: *; i = inactive; u = inconclusive; x = not tested or not shown; ! = not confirmed by another sample; [ ] = dose if it differs, or a comment. Calls follow the shape of the dose curve; as a rule, active = well fitted curve in the direction sought with a large enough effect; inconclusive = small, poorly fitted or top-dose-only effect, or another doubt; inactive = no such curve, though single readings can be large; an effect the other way counts as inactive or inconclusive. Potency is read from the fitted curve at half-maximal effect.
SMILES,ATXN2 expr inh,HepG2 viability,GLP1R ag,GLP-1R inv ag,TGFb inhibitor,ATXN viability
Cc1ccc(C(=O)CSc2nnc(CNc3ccc(C)cc3C)n2Cc2ccco2)cc1,-14.6%,-17.5%,-0.2%,10µM*,u,u
C/C=C(/C(=C/C)c1ccc(OC(C)=O)cc1)c1ccc(OC(C)=O)cc1,-12.1%,x,x,x,x,i
O=S(=O)(c1cccs1)N1CCN(c2ccnc3cc(Cl)ccc23)CC1,u,-15.4%,1.5%,-18.9%,u,i
CC(C)=CCc1c(O)cc(O)c2c(=O)c3c(CC=C(C)C)c(O)ccc3oc12,u,15.8µM*,-3.8%,10µM*,3.98µM*,25.1µM*
CCCCCCCCN1C(=O)[C@H](CC(=O)NCc2cccs2)C[C@@]2(C(=O)OCC)CCCC=C12,u,x,-2.1%,10µM*,x,x
Cc1cc(C)cc(Nc2cc(C(=O)NCc3ccccc3)c3ccccc3n2)c1,-13.1%,-14.3%,-5.0%,u,u,i
O=C(COc1ccc(Cl)cc1)N/N=C/c1cccc2cccnc12,25.1µM*,5.8%,9.5%,u,u,i
C[n+]1c2n(c3ccccc31)N=C(c1cc(C(C)(C)C)c(O)c(C(C)(C)C)c1)CS2,u,-160.0%,-0.7%,u,6.31µM*,22.4µM*
CCO[C@H]1OC(C(=O)NCc2nc3ccccc3[nH]2)=C[C@@H](C2CCCCC2)[C@@H]1CCCO,-13.3%,-13.6%,4.1%,10µM*,u,u
COc1cc(O)ccc1-c1nc2ccc(Br)cn2c1Nc1ccccc1C,x,15.8µM*,x,u,u,x
CC(C)c1nn2c(=O)cc(COC(=O)c3ccccc3NC(=O)c3cccc(Cl)c3)nc2s1,x,1.9%,x,8.2%,0.7%,x
CCN(CCCNC(=O)c1nn(-c2ccc(OC)cc2)c(=O)c2c1c1ccccc1n2C)c1ccccc1,-5.6%,2.8%,x,10.4%,0.4%,i
CCNc1nc(NCC)nc(OCCOC(=O)c2ccccc2)n1,0.8%,3.6%,8.3%,10.1%,-2.0%,i
Nc1ccc(/C=C/c2ccc3ncccc3c2)cc1,x,7.08µM*!,13.2%,-15.4%,u,i
O=[N+]([O-])c1ccc(NC2CCCC2)cc1,6.6%,1.8%,-1.8%,11.5%,-2.3%,u
NC1=N[C@H]2[C@H](CS[C@H]2CCCCC(=O)O)N1,11.6%[25.6 µM],x,x,x,x,x
CC(=O)O[C@@H]1C[C@H]2C(C)=C[C@H]3OC(=O)[C@@H](C)[C@H]3C[C@H]2[C@]1(C)O,9.4%,-14.6%,-4.7%,19.9%,9.7%,i
CCNCc1nc2cc(Cl)ccc2c(=O)[nH]1,-10.2%,-6.6%,3.5%,10µM*,0.7%,i
COc1ccc(OC)c(/C=C/c2ccc3ccccc3[n+]2C)c1,x,-17.1%,x,x,-20.2%,x
CCN(CC)CC(=O)c1c(C)n(C)c2ccc(OC)cc12,x,-4.1%,x,x,3.7%,x
N/C(=N\OC(=O)c1ccc2ccccc2c1)c1ccccn1,11.2µM*,-41.0%,-7.0%,u,-9.3%,i
Clc1ccc(C2=Nn3c(nnc3-c3cc(-c4ccccc4)n[nH]3)SC2)cc1,u,15.8µM*,7.5%,11.3%,u,x
Cc1ccc(C)c(S(=O)(=O)Nc2cc(SCC(=O)O)c(O)c3ccccc23)c1,u,-98.5%,-10.6%,-21.4%,-45.9%,28.2µM*
O=[N+]([O-])c1ccc(S(=O)(=O)N2CCN(c3nc(-c4cccs4)nc4ccccc34)CC2)cc1,x,1.1%,x,x,4.6%,x
